Screening data (PubChem)
HPGD block = blocks human HPGD enzyme activity; purified HPGD, NADH fluorescence kinetic, PGE2 substrate; Potency, µM, actives largely listed as inhibitors; 4.3% of 150,000 active
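20 nM HPGD preincubated 15 min at room temperature with compound in 50 mM Tris-HCl pH 8, 0.01% Tween 20. Started with 1 mM NAD+ and 30 uM prostaglandin E2; NADH fluorescence (360/450 nm) read 5 times over 30-s intervals, last minus first.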
ALDH1A1 block = blocks purified human ALDH1A1 activity; AID 1030; 7.3% of 220,000 active; Potency, µM (titrated, usually from 75.3 µM), actives largely listed as inhibitors; P00352; Purified ALDH1A1, NADH fluorescence, propionaldehyde substrate
Target sequence (P00352 whole entry, looked up): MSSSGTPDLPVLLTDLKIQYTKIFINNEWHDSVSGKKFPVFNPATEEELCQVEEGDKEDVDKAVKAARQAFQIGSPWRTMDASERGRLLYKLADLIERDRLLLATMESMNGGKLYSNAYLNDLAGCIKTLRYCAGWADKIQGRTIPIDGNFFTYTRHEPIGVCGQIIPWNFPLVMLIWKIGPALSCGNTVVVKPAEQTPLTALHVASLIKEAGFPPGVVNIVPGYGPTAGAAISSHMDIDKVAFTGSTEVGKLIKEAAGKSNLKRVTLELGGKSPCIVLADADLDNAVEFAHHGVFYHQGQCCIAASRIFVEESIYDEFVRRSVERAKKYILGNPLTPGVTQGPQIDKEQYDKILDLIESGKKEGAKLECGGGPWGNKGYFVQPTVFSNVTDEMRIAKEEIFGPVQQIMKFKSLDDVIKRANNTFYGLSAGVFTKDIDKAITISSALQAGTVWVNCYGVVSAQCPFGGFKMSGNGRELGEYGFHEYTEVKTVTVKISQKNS
PNC assembly inh = perinucleolar compartment assembly inhibition. PC3M PTB-GFP, PNC prevalence imaging, 16 h; hits give low values. activity change (PNC), negative = inhibition, % at 10 µM. 3.1% of 140,000 active. AID 2417;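 active = readout at or below -70, meaning at least 70% loss of cells showing the perinucleolar compartment, a nuclear body marking cancer cells; inconclusive = readout between -30 and a set limit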
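PC3M cells stably expressing PTB-GFP, 750–1000 cells/well, treated 16 h at 37 °C with compound (23 nl of library stock), in duplicate. After paraformaldehyde fixation and Hoechst stain, imaged at 20x; PNC prevalence scored by image analysis.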
HTT ATP protect = protects HTT-Q103 PC12 cells, measured by ATP; PC12 HTT-Q103 induced, cytoprotection, ATP luminescence, 40 h; Potency, µM (titrated, usually from 56.4 µM), hits mostly activators; 0.14% of 230,000 active; AID 1471; active = well fitted curve in the direction sought with a large enough effect; inconclusive = small, poorly fitted or top-dose-only effect, or another doubt; inactive = no such curve, though single readings can be large; an effect the other way counts as inactive or inconclusive; also: nearly all actives have a fitted effect of over 45% in size
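Compounds were screened for protection of PC12 cells against cell death after tebufenozide induction (100 nM final) of mutant Huntingtin exon 1 (Q103) fused to GFP.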
HTT aggregate = reduces HttQ103-GFP aggregates in PC12 cells; PC12 HttQ103-GFP aggregates, Acumen cytometry, 40 h; Potency, µM (highest dose often 46.1 µM), most hits filed as inhibitors; 1.1% of 220,000 active; AID 1688; active = well fitted curve in the direction sought with a large enough effect; inconclusive = small, poorly fitted or top-dose-only effect, or another doubt; inactive = no such curve, though single readings can be large; an effect the other way counts as inactive or inconclusive; also: nearly all actives have a fitted effect of over 60% in size
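Inducible Q103 Huntingtin exon 1–GFP PC12 line, 1500 cells/well in phenol red free DMEM with 5% equine and 5% calf serum. Tebufenozide 100 nM induced expression; compounds titrated; aggregates quantified by cytometry.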
GoLoco inh red = RGS12 GoLoco-Gai1 interaction inhibition; P63096; Potency, µM (series often up to 61.6 µM), usual class: inhibitors; 0.44% of 230,000 active; Gai1:RGS12 GoLoco peptide FP, rhodamine, 10 min; active = well fitted inhibition curve with a large enough effect, not every such curve was filed as active; inactive = no such curve, though single readings can be large or run the other way; also: nearly all actives have a fitted effect of over 30% in size
Hits are given with their value; [ ] = dose if it differs, or a comment. Only some compounds are listed: those with a hit (about 11% of all), similar ones and a draw of the others. Unless noted, calls follow the shape of the dose curve; as a rule, active = well fitted inhibition curve with a large enough effect (not every such curve was filed as active); inconclusive = small, poorly fitted or top-dose-only effect, or another doubt; inactive = no such curve, though single readings can be large or run the other way.

For CCOC(=O)CNC(=O)CSc1nc(-c2ccccc2)ns1 the results were ALDH1A1 block 25.1µM, HTT aggregate inactive and GoLoco inh red inactive.
NC(=O)CC[C@H](NC(=O)OCc1ccccc1)C(=O)OCc1ccc(Cl)cc1 was read as HPGD block inactive, ALDH1A1 block inactive, PNC assembly inh -93, HTT aggregate inactive and GoLoco inh red inactive.
`Oc1ccc(-c2cnns2)c(O)c1` gave HPGD block 2µM, ALDH1A1 block 25.1µM, PNC assembly inh inconclusive, HTT aggregate inconclusive and GoLoco inh red 1.26µM.
C=CCn1c(SCC(=O)N2CCOCC2)nc2scc(-c3ccco3)c2c1=O was read as HPGD block inactive, ALDH1A1 block 17.8µM, PNC assembly inh inactive, HTT ATP protect inactive, HTT aggregate inactive and GoLoco inh red inactive.
For C/C(=N/Nc1ccc2ccccc2n1)c1ccccc1O the results were HPGD block inactive, ALDH1A1 block inactive[13.5 µM], HTT ATP protect inactive[10 µM] and GoLoco inh red inactive[14.2 µM].
Screening C=CC[C@@](C(C)=O)(C(=O)OC)C(NC(=O)OC(C)(C)C)c1ccccc1 (stereo not given in full) returned HPGD block inactive, ALDH1A1 block inactive, HTT ATP protect inactive and GoLoco inh red inactive.
CCOC(=O)C1(C)/C(=N/Nc2ccccc2Cl)C(=O)C(=O)N1c1ccccc1 (stereo not given) was read as HPGD block 39.8µM, ALDH1A1 block 0.224µM, PNC assembly inh inactive, HTT ATP protect inactive, HTT aggregate inconclusive and GoLoco inh red inactive.
CCC(C(=O)Nc1ccccc1)c1ccccc1 (stereo not given) was read as HPGD block inactive, ALDH1A1 block inactive, PNC assembly inh inactive, HTT ATP protect inactive[10 µM], HTT aggregate inactive and GoLoco inh red inactive.
CC(/C=N/NC(=O)c1cc(-c2cccnc2)nc2c1c(C)nn2-c1ccccc1)=C\c1ccccc1 was read as ALDH1A1 block inconclusive, PNC assembly inh inactive, HTT ATP protect inactive[10 µM] and HTT aggregate inconclusive.
`COc1cccc(C2=CC(c3cc(OC)ccc3OC)n3nnnc3N2)c1` (stereo not given) gave HPGD block inactive, ALDH1A1 block 25.1µM, PNC assembly inh inactive, HTT ATP protect inactive, HTT aggregate inactive and GoLoco inh red inactive.
Cn1cc(-c2nnc(-c3ccccc3)o2)c2ccccc21 was read as HPGD block inconclusive, ALDH1A1 block inconclusive, PNC assembly inh inactive, HTT ATP protect inactive, HTT aggregate inactive and GoLoco inh red inactive.
`Cc1[nH]n(-c2ccccc2)c(=O)c1C(C[N+](=O)[O-])c1ccc(Br)cc1` (stereo not given) gave HPGD block inconclusive, ALDH1A1 block 22.4µM, PNC assembly inh inactive, HTT ATP protect inactive, HTT aggregate inactive and GoLoco inh red inactive.
`Cc1cc2ccccn2c1C(=O)c1ccc(Cl)cc1` gave HPGD block inactive, ALDH1A1 block inactive, PNC assembly inh -105, HTT ATP protect inactive, HTT aggregate inactive and GoLoco inh red inactive.
Cn1c(SCC(=O)N2CCCC2)nnc1-c1ccc(S(=O)(=O)N2CCCC2)cc1 was read as HPGD block inactive, ALDH1A1 block inconclusive, PNC assembly inh inactive, HTT ATP protect inactive, HTT aggregate inactive and GoLoco inh red inactive.
Cc1cc2ccccn2c1C(=O)c1ccncc1 was read as HPGD block inactive, ALDH1A1 block inactive, PNC assembly inh inactive, HTT ATP protect inactive[10 µM], HTT aggregate inactive and GoLoco inh red inactive.
Screening Cc1ccc(-c2onc3ccc(Cl)cc23)cc1 returned HPGD block inactive, ALDH1A1 block inactive, PNC assembly inh inconclusive, HTT ATP protect inactive[0.074 µM], HTT aggregate inactive and GoLoco inh red inactive.
Screening CC(C)=C1C2CCC1C(C(=O)Nc1cc(C)cc(C)c1)C2C(=O)O (stereo not given) returned ALDH1A1 block inactive, HTT ATP protect inactive, HTT aggregate inactive[9.22 µM] and GoLoco inh red inactive.
Screening Clc1ccc(OCc2nc(-c3ccncc3)no2)c(Br)c1 returned HPGD block 18µM, ALDH1A1 block inactive, PNC assembly inh inactive, HTT ATP protect inactive[10 µM], HTT aggregate inactive and GoLoco inh red inactive.
For O=C(NNC(=S)Nc1cccc(C(F)(F)F)c1)c1cccc(Cl)c1 the results were HPGD block inactive, ALDH1A1 block 22µM, PNC assembly inh inactive, HTT ATP protect inactive[10 µM], HTT aggregate inconclusive and GoLoco inh red inactive.
Screening O=C(CSc1nc2ccccc2c(=O)n1Cc1ccco1)N1CCCCCC1 returned HPGD block inactive, ALDH1A1 block inconclusive, PNC assembly inh inactive, HTT ATP protect inactive, HTT aggregate inconclusive and GoLoco inh red inactive.
`NC(N)=N[C@@H]1C(O)[C@H](N=C(N)N)[C@@H](O)C(O)[C@H]1O` (stereo not given in full) gave HPGD block inactive, ALDH1A1 block inactive[13.5 µM], HTT ATP protect inactive[10 µM] and GoLoco inh red inactive[14.2 µM].
O=C(OC1CCCCC1)c1ccc2c(c1)C1C=CCC1C(C(=O)O)N2 (stereo not given) was read as HPGD block inconclusive, ALDH1A1 block 15.8µM, PNC assembly inh inconclusive, HTT ATP protect inactive[10 µM], HTT aggregate inactive and GoLoco inh red inactive.
CN1C(c2ccc(F)cc2)=CS/C1=C(/C#N)c1nnc(N2CCOCC2)n1-c1ccccc1 was read as HPGD block inactive, ALDH1A1 block 0.79µM, PNC assembly inh inactive, HTT ATP protect inactive[10 µM], HTT aggregate inactive and GoLoco inh red inactive.
For COc1cc(-c2nnc(SCc3cc(=O)oc4cc(C)ccc34)o2)cc(OC)c1OC the results were HPGD block inconclusive, ALDH1A1 block 6.3µM, PNC assembly inh inactive, HTT ATP protect inactive[10 µM], HTT aggregate inconclusive and GoLoco inh red inactive.
Screening O=C1CN(C(=O)COC(=O)CCSc2ccccc2Cl)c2ccccc2N1 returned HPGD block 18µM, ALDH1A1 block 14µM, PNC assembly inh inactive, HTT ATP protect inactive, HTT aggregate inactive[9.22 µM] and GoLoco inh red inactive.
Screening O=C(NC1CCCCC1)C1CCCN(c2nnnn2-c2ccccc2)C1 (stereo not given) returned HPGD block inactive, ALDH1A1 block 10µM, PNC assembly inh inactive, HTT ATP protect inactive, HTT aggregate inactive and GoLoco inh red inactive.
Screening c1ccc(-c2nnc(CSc3nnc(-c4ccncc4)n3Cc3ccco3)o2)cc1 returned HPGD block 20µM, ALDH1A1 block inactive, PNC assembly inh inactive, HTT ATP protect inactive, HTT aggregate inactive and GoLoco inh red inactive.
COc1ccc(CCNC(=O)CCn2c(SCC#N)nc3ccccc3c2=O)cc1OC was read as HPGD block inactive, ALDH1A1 block 20µM, PNC assembly inh inactive, HTT ATP protect inactive, HTT aggregate inactive and GoLoco inh red inactive.
For CC(=O)OC[C@H]1O[C@@H](O/N=C2/[C@H]3O[C@@H]3[C@@H](O)[C@H]3[C@H]2CCn2c(=O)n(-c4ccccc4)c(=O)n23)[C@H](OC(C)=O)[C@@H](OC(C)=O)[C@@H]1OC(C)=O the results were ALDH1A1 block inactive[13.5 µM] and HTT ATP protect inactive[10 µM].
CC1N/C(=C\C(=O)c2ccccc2)N(O)C1(C)C (stereo not given) was read as HPGD block 14.1µM, ALDH1A1 block inactive, PNC assembly inh inactive, HTT ATP protect inactive[0.074 µM], HTT aggregate inactive and GoLoco inh red inactive.
`CC1CCN(S(=O)(=O)c2cn(CC(=O)N3CC(C)CC(C)C3)c(=O)c3ccccc23)CC1` (stereo not given) gave HPGD block inactive, ALDH1A1 block inconclusive, PNC assembly inh inactive, HTT aggregate inactive and GoLoco inh red inactive.
